# Experimental data from PubChem BioAssay (NCATS).
# Active and inactive are the calls of the source. Calls follow the shape of the dose curve; as a rule, active = well fitted activation curve with a large enough effect; inconclusive = small, poorly fitted or top-dose-only effect; inactive = flat fitted curve, though single readings scatter.
# Experiment: Confirmation and Secondary Assay for Modulators of Hemoglobin Beta Chain Splicing at IVS2 654 locus (AID 910);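 also: HeLa cells stably carrying EGFP split by mutant beta-globin IVS2-654 intron; per-well total GFP intensity by laser scanning cytometry after 2-day treatment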
# Conditions: HeLa EGFP-654 splicing reporter, GFP fluorescence, 48 h; series mostly up to 46.1 µM; activation (splicing correction): at the top concentration
# In short: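 Readout: per-well total peak green fluorescence (488 nm ex, 500–520 nm em) from objects 5–250 µm, reflecting correct splicing of an EGFP-654 reporter. Compounds were applied for 2 days at 37 °C to overnight-plated HeLa EGFP-654 cells; controls were DMSO and 500 nM IVS2-654 PNA.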
# Also: % of control where 0% means no effect.
row,SMILES,activation (splicing correction)
1,c1ccc(-c2ccc(C(c3ccccc3)n3ccnc3)cc2)cc1 (stereo not given),-8.18% (inactive)
2,CCOc1ccc2nc3cc(N)ccc3c(N)c2c1,21% (inactive)
3,C/C=C(/C(=C/C)c1ccc(O)cc1)c1ccc(O)cc1,2.42% (inactive)
4,CO/N=C1\CN(c2nc3c(cc2F)c(=O)c(C(=O)O)cn3C2CC2)CC1CN (stereo not given),4.08% (inactive)
5,COc1cc(OC)cc(OC)c1,3.38% (inactive)
6,CC(C)(Oc1ccc(Cl)cc1)C(=O)O,7.24% (inactive)
7,Oc1ccc(Cl)c2cccnc12,6.53% (inactive)
8,CCC(=O)c1c(O)cc(O)cc1O,5.47% (inactive)
9,CCCCc1nc(Cl)c(CO)n1Cc1ccc(-c2ccccc2-c2nn[nH]n2)cc1,6.25% (inactive)
10,CCN(CC)C(=O)N1CCN(C)CC1,4.17% (inactive)
11,CCCCOc1ccc(OCCCN2CCOCC2)cc1,-5.22% (inactive)
12,OC(CCN1CCCCC1)(c1ccccc1)c1ccccc1,-4.4% (inactive)
13,CCOC(=O)n1ccn(C)c1=S,4.93% (inactive)
14,O=C(OCC(O)CO)c1ccccc1Nc1ccnc2cc(Cl)ccc12 (stereo not given),-6.17% (inactive)
15,COc1ccc(CCN2CCC(Nc3nc4ccccc4n3Cc3ccc(F)cc3)CC2)cc1,-9.14% (inactive)
16,Oc1c(I)cc(I)c2cccnc12,-6.35% (inactive)
17,CCN(CC)CCOC(=O)C(c1ccccc1)C1CCCCC1 (stereo not given),-0.585% (inactive)
18,COc1ccc(OC)c(C(O)CNC(=O)CN)c1 (stereo not given),-0.536% (inactive)
19,CCCCCCCCCCCCCCCCOP(=O)([O-])OCC[N+](C)(C)C,15.1% (inactive)
20,Cc1ccnc(NS(=O)(=O)c2ccc(N)cc2)n1,4.22% (inactive)
21,CC(Cc1cccc(C(F)(F)F)c1)NCCOC(=O)c1ccccc1 (stereo not given),2.48% (inactive)
22,CN(C(=O)CN(CCO)CC(=O)N(C)C(C)(C)Cc1ccccc1)C(C)(C)Cc1ccccc1,2.84% (inactive)
23,CCCCOc1ccc(C(=O)CCN2CCCCC2)cc1,11.3% (inactive)
24,COc1ccc(C2C(=O)c3ccccc3C2=O)cc1,-1.12% (inactive)
25,COc1c2occc2c(OC)c2c(=O)cc(C)oc12,5.31% (inactive)
26,O=C1c2ccccc2C(=O)C1c1ccccc1,-4.83% (inactive)
27,CN1CCC(=C2c3ccccc3Sc3ccccc32)CC1,-7.67% (inactive)
28,CCN(CCCc1ccccc1)CCCc1ccccc1,2.39% (inactive)
29,CCCCOc1cc(C(=O)NCCN(CC)CC)c2ccccc2n1,-0.838% (inactive)
30,CC(C)(C)CC(C)(C)c1ccc(O)c(Cc2ccc(Cl)cc2Cl)c1,-5.88% (inactive)

# Experiment: Confirmation and Secondary Assay for Modulators of Hemoglobin Beta Chain Splicing at IVS2 705 locus (AID 930);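 also: HeLa cells stably expressing the EGFP-705 splicing reporter; GFP fluorescence per well restored by corrected splicing of the IVS2-705 intron in EGFP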
# Conditions: HeLa EGFP-705 splicing reporter, GFP fluorescence, 48 h; series mostly up to 46.1 µM; activation: at the top concentration
# In short: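 HeLa EGFP-705 reporter; 500 cells/well, o/n 37C 5% CO2; cpd 2 d; 488 ex/500-520 em laser scan; total peak GFP intensity/well. Ref: 500 nM […] antisense PNA.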
row,SMILES,activation
1,c1ccc(-c2ccc(C(c3ccccc3)n3ccnc3)cc2)cc1 (stereo not given),0.947% (inactive)
2,CCOc1ccc2nc3cc(N)ccc3c(N)c2c1,1.1% (inactive)
3,C/C=C(/C(=C/C)c1ccc(O)cc1)c1ccc(O)cc1,0.671% (inactive)
4,CO/N=C1\CN(c2nc3c(cc2F)c(=O)c(C(=O)O)cn3C2CC2)CC1CN (stereo not given),0.925% (inactive)
5,COc1cc(OC)cc(OC)c1,0.43% (inactive)
6,CC(C)(Oc1ccc(Cl)cc1)C(=O)O,-0.942% (inactive)
7,Oc1ccc(Cl)c2cccnc12,4.02% (inactive)
8,CCC(=O)c1c(O)cc(O)cc1O,0.285% (inactive)
9,CCCCc1nc(Cl)c(CO)n1Cc1ccc(-c2ccccc2-c2nn[nH]n2)cc1,-0.0165% (inactive)
10,CCN(CC)C(=O)N1CCN(C)CC1,1% (inactive)
11,CCCCOc1ccc(OCCCN2CCOCC2)cc1,-1.82% (inactive)
12,OC(CCN1CCCCC1)(c1ccccc1)c1ccccc1,-1.26% (inactive)
13,CCOC(=O)n1ccn(C)c1=S,1.96% (inactive)
14,O=C(OCC(O)CO)c1ccccc1Nc1ccnc2cc(Cl)ccc12 (stereo not given),1.01% (inactive)
15,COc1ccc(CCN2CCC(Nc3nc4ccccc4n3Cc3ccc(F)cc3)CC2)cc1,-0.253% (inactive)
16,Oc1c(I)cc(I)c2cccnc12,-0.251% (inactive)
17,CCN(CC)CCOC(=O)C(c1ccccc1)C1CCCCC1 (stereo not given),2.71% (inactive)
18,COc1ccc(OC)c(C(O)CNC(=O)CN)c1 (stereo not given),-0.679% (inactive)
19,CCCCCCCCCCCCCCCCOP(=O)([O-])OCC[N+](C)(C)C,1.14% (inactive)
20,Cc1ccnc(NS(=O)(=O)c2ccc(N)cc2)n1,0.292% (inactive)
21,CC(Cc1cccc(C(F)(F)F)c1)NCCOC(=O)c1ccccc1 (stereo not given),-0.362% (inactive)
22,CN(C(=O)CN(CCO)CC(=O)N(C)C(C)(C)Cc1ccccc1)C(C)(C)Cc1ccccc1,-1.35% (inactive)
23,CCCCOc1ccc(C(=O)CCN2CCCCC2)cc1,3.27% (inactive)
24,COc1ccc(C2C(=O)c3ccccc3C2=O)cc1,-0.113% (inactive)
25,COc1c2occc2c(OC)c2c(=O)cc(C)oc12,0.0409% (inactive)
26,O=C1c2ccccc2C(=O)C1c1ccccc1,0.48% (inactive)
27,CN1CCC(=C2c3ccccc3Sc3ccccc32)CC1,0.768% (inactive)
28,CCN(CCCc1ccccc1)CCCc1ccccc1,1.9% (inactive)
29,CCCCOc1cc(C(=O)NCCN(CC)CC)c2ccccc2n1,1.13% (inactive)
30,CC(C)(C)CC(C)(C)c1ccc(O)c(Cc2ccc(Cl)cc2Cl)c1,0.459% (inactive)
